In ChEMBL document CHEMBL1961873, “Compounds: GSK PKIS; Assays: Nanosyn kinase panel” (2012):

How the values were obtained:
[1] = biological target: T1, Aurora kinase A (Homo sapiens) (UniProt O14965); conditions: at 1 µM;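 note: values are mean percent inhibition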
T1 sequence (whole entry): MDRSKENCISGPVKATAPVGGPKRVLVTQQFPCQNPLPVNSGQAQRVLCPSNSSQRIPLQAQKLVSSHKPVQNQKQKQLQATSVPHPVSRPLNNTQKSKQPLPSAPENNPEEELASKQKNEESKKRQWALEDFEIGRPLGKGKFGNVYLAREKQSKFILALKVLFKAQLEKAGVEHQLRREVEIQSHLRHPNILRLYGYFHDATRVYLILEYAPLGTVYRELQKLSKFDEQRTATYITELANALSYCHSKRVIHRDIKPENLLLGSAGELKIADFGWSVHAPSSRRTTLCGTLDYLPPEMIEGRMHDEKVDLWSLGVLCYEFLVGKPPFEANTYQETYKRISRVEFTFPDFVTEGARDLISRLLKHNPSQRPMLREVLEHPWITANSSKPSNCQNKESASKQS

[2] = biological target: Aurora kinase B (Homo sapiens) (UniProt Q96GD4); conditions: at 0.1 µM
[3] = biological target: Aurora kinase B (Homo sapiens) (UniProt Q96GD4); conditions: at 1 µM
[4] = biological target: T2, Aurora kinase C (Homo sapiens) (UniProt Q9UQB9); conditions: at 0.1 µM
T2 sequence (whole entry): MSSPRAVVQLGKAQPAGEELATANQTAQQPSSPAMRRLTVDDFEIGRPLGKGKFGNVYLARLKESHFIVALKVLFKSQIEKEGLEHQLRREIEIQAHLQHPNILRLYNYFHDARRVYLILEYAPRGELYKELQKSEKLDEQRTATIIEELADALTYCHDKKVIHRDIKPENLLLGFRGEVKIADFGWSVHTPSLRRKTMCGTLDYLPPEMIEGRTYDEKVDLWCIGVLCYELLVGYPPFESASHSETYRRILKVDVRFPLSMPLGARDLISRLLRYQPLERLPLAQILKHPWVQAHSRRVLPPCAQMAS

[5] = biological target: T2, Aurora kinase C (Homo sapiens); conditions: at 1 µM
[6] = biological target: Serine/threonine-protein kinase 10 (Homo sapiens) (UniProt O94804); conditions: at 0.1 µM
[7] = biological target: Serine/threonine-protein kinase 10 (Homo sapiens) (UniProt O94804); conditions: at 1 µM
[8] = biological target: T3, Mitogen-activated protein kinase kinase kinase kinase 2 (Homo sapiens) (UniProt Q12851); conditions: at 0.1 µM
T3 sequence (whole entry): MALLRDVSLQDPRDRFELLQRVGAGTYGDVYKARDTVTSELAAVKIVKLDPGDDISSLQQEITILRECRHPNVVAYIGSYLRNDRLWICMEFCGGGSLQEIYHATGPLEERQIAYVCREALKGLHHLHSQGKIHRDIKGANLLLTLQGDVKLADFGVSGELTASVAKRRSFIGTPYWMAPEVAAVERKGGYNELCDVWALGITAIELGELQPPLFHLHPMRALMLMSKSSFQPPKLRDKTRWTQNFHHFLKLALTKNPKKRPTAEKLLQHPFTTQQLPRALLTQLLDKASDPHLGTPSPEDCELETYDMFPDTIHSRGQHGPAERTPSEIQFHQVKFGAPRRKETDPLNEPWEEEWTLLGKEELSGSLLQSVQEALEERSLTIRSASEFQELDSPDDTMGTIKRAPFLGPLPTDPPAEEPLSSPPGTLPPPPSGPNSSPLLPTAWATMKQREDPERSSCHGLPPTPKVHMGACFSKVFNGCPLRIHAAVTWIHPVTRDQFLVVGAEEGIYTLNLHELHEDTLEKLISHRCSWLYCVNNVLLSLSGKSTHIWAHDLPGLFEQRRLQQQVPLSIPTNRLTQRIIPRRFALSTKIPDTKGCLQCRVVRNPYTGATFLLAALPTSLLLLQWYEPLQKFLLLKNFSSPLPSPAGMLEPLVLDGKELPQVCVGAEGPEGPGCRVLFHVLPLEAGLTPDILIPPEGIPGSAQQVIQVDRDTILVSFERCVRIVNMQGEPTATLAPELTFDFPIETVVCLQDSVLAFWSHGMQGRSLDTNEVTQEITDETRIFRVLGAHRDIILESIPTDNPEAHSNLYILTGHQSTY

[9] = biological target: T3, Mitogen-activated protein kinase kinase kinase kinase 2 (Homo sapiens); conditions: at 1 µM
[10] = biological target: Mitogen-activated protein kinase kinase kinase kinase 4 (Homo sapiens) (UniProt O95819); conditions: at 0.1 µM
[11] = biological target: Mitogen-activated protein kinase kinase kinase kinase 4 (Homo sapiens) (UniProt O95819); conditions: at 1 µM
[12] = biological target: Dual specificity mitogen-activated protein kinase kinase 1 (Homo sapiens) (UniProt Q02750); conditions: at 0.1 µM
[13] = biological target: Dual specificity mitogen-activated protein kinase kinase 1 (Homo sapiens) (UniProt Q02750); conditions: at 1 µM
[14] = biological target: Misshapen-like kinase 1 (Homo sapiens) (UniProt Q8N4C8); conditions: at 0.1 µM
[15] = biological target: Misshapen-like kinase 1 (Homo sapiens) (UniProt Q8N4C8); conditions: at 1 µM
[16] = biological target: T4, Serine/threonine-protein kinase 4 (Homo sapiens) (UniProt Q13043); conditions: at 0.1 µM
T4 sequence (whole entry): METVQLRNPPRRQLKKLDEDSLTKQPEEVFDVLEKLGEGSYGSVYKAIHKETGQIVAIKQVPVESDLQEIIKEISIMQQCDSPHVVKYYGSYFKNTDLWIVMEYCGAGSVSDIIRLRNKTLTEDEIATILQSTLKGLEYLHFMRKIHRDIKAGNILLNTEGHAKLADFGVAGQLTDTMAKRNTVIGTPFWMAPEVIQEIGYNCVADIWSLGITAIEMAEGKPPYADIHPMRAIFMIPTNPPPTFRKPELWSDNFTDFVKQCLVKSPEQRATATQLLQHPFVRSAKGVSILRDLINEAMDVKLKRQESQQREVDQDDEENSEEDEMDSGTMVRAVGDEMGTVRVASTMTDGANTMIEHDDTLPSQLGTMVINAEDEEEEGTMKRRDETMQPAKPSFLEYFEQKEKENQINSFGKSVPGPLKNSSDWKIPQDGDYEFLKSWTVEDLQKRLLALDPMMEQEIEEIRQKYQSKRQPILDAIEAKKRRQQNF

[17] = biological target: T4, Serine/threonine-protein kinase 4 (Homo sapiens); conditions: at 1 µM
[18] = biological target: T5, Serine/threonine-protein kinase 3 (Homo sapiens) (UniProt Q13188); conditions: at 0.1 µM
T5 sequence (whole entry): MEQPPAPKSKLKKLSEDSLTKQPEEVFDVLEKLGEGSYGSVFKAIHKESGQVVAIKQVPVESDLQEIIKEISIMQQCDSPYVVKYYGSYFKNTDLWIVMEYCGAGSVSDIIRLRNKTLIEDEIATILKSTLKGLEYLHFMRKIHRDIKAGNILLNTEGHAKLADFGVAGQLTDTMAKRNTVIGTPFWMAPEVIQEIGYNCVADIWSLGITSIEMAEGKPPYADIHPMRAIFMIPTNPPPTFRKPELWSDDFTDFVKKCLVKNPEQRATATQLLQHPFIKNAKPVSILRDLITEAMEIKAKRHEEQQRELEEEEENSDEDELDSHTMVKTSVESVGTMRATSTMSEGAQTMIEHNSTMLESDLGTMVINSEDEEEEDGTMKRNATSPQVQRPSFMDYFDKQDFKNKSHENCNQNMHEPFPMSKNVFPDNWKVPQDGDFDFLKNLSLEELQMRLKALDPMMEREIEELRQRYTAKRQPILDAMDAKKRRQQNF

[19] = biological target: T5, Serine/threonine-protein kinase 3 (Homo sapiens); conditions: at 1 µM
[20] = biological target: Serine/threonine-protein kinase 26 (Homo sapiens) (UniProt Q9P289); conditions: at 0.1 µM
Serine/threonine-protein kinase 26 (Homo sapiens), sequence (Q9P289 2-416 limits assumed): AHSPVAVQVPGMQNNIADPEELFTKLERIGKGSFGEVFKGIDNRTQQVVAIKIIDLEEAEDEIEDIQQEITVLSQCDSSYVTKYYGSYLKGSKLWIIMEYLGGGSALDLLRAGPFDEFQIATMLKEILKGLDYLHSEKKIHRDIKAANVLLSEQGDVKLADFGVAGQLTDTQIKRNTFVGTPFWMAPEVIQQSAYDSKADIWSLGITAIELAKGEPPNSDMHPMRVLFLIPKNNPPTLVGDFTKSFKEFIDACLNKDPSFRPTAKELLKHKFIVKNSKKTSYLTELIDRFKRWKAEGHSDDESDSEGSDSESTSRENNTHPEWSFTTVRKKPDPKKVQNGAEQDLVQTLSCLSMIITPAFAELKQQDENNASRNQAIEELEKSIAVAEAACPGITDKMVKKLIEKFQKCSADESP

Aurora kinase B (Homo sapiens), sequence (Q96GD4 whole entry): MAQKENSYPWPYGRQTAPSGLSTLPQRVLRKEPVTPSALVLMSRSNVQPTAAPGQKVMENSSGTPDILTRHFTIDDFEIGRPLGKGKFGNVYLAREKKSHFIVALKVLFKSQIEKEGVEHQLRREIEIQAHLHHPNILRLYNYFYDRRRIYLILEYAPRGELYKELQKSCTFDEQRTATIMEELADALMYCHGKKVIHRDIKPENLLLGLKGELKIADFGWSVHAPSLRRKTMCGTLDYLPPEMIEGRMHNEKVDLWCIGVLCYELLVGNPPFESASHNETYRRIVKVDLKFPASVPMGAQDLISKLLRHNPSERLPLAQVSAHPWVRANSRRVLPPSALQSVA
Mitogen-activated protein kinase kinase kinase kinase 4 (Homo sapiens), sequence (O95819 2-1239 limits assumed): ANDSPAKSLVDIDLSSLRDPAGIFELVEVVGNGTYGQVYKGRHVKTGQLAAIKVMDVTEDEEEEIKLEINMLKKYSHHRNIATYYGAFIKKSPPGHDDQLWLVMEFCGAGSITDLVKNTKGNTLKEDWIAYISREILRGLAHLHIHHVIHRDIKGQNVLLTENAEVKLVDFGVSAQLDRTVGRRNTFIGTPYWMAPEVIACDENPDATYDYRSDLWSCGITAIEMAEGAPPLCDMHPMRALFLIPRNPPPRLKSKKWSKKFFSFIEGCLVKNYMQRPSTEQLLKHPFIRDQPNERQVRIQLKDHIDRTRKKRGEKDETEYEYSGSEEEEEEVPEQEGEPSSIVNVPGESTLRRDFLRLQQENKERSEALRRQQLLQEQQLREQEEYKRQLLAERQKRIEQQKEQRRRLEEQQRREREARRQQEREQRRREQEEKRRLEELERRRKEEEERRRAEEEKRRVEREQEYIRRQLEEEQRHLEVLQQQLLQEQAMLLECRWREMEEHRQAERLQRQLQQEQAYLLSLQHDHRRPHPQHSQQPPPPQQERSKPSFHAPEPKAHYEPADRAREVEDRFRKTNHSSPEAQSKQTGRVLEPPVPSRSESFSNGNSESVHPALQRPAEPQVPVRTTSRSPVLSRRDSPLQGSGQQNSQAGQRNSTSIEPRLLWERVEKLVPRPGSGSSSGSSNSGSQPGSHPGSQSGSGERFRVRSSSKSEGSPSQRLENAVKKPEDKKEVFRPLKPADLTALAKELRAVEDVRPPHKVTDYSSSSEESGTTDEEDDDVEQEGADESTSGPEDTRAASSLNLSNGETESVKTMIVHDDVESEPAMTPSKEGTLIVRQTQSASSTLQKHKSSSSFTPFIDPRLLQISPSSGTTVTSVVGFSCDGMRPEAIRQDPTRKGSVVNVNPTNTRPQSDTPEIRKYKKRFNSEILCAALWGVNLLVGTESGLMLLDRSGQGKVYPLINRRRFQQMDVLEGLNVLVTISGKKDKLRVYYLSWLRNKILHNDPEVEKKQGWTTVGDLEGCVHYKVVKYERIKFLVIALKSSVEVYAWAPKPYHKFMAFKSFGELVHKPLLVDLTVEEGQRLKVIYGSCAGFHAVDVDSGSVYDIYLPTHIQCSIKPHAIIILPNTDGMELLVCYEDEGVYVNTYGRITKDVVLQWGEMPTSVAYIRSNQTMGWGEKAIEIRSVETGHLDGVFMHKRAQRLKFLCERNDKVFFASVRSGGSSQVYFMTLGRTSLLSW
Serine/threonine-protein kinase 10 (Homo sapiens), sequence (O94804 whole entry, looked up): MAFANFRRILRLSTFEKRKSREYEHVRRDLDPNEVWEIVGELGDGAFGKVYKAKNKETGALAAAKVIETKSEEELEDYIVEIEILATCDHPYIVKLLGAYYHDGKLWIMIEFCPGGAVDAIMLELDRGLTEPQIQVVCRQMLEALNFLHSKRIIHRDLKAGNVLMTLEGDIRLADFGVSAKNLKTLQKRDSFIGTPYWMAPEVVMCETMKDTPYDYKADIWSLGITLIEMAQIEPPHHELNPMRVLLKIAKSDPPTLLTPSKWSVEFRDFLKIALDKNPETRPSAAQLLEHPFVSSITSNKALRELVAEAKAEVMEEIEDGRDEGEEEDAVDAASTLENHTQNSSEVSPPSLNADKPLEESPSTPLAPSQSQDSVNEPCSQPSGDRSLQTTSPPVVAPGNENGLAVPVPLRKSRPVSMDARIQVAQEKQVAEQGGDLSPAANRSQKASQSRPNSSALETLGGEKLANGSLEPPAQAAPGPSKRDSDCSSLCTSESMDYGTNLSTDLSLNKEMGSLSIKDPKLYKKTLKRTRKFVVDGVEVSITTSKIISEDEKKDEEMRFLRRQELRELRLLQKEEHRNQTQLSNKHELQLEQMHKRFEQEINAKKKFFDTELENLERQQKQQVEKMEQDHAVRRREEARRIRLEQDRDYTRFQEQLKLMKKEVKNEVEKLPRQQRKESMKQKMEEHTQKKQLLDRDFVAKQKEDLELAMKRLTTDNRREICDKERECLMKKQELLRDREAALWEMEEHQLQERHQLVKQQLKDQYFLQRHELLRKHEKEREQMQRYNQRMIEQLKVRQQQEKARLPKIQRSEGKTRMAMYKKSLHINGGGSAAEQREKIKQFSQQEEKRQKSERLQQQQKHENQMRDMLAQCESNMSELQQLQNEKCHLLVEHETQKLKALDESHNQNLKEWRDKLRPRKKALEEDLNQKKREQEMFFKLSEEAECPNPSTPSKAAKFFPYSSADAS
Dual specificity mitogen-activated protein kinase kinase 1 (Homo sapiens), sequence (Q02750 whole entry): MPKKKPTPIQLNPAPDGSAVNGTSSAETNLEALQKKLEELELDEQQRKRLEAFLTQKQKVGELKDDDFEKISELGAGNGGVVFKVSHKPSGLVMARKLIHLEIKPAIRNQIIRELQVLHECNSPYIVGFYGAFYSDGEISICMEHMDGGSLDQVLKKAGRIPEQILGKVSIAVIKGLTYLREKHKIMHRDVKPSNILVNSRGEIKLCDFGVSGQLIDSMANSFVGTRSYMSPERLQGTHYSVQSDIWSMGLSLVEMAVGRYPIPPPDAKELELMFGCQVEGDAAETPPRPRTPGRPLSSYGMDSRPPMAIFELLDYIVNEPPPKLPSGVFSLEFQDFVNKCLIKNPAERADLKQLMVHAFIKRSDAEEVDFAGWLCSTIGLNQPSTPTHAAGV
Misshapen-like kinase 1 (Homo sapiens), sequence (Q8N4C8 whole entry, looked up): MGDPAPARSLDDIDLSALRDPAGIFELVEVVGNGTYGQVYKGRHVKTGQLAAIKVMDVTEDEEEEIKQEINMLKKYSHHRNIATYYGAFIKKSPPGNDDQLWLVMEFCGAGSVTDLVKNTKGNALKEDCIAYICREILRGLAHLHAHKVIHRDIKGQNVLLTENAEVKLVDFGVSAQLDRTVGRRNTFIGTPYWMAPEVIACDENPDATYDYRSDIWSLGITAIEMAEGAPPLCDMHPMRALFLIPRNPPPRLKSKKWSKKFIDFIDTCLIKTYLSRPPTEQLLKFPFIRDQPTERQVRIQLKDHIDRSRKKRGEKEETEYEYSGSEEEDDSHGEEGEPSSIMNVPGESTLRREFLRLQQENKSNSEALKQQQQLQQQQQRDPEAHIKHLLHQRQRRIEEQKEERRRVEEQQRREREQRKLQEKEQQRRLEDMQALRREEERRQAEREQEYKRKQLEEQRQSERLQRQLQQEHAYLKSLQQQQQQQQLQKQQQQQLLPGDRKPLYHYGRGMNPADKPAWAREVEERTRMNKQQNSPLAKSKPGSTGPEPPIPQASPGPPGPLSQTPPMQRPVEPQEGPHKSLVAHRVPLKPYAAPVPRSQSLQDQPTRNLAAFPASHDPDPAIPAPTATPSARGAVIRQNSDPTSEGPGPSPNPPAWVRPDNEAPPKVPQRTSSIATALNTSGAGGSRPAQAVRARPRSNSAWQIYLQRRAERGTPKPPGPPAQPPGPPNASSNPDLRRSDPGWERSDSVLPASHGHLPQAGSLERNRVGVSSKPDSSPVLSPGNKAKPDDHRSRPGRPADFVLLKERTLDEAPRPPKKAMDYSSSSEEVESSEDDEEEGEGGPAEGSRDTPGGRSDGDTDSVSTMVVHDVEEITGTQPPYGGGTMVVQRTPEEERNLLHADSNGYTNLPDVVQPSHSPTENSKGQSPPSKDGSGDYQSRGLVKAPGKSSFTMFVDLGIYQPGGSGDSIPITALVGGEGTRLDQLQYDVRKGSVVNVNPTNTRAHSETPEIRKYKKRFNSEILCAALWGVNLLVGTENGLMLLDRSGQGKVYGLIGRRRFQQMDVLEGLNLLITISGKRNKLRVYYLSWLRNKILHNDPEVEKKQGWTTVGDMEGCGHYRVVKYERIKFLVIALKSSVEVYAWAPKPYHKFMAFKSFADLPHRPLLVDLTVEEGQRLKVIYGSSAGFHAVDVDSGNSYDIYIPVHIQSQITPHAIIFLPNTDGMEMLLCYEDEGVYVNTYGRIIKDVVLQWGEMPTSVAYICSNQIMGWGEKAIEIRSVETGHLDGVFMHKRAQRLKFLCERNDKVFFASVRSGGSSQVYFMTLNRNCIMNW

| SMILES | inhibition [1] [%] | inhibition [2] [%] | inhibition [3] [%] | inhibition [4] [%] | inhibition [5] [%] | inhibition [6] [%] | inhibition [7] [%] | inhibition [8] [%] | inhibition [9] [%] | inhibition [10] [%] | inhibition [11] [%] | inhibition [12] [%] | inhibition [13] [%] | inhibition [14] [%] | inhibition [15] [%] | inhibition [16] [%] | inhibition [17] [%] | inhibition [18] [%] | inhibition [19] [%] | inhibition [20] [%] |
| --- | --- | --- | --- | --- | --- | --- | --- | --- | --- | --- | --- | --- | --- | --- | --- | --- | --- | --- | --- | --- |
| CCn1c(-c2nonc2N)nc2cncc(C(=O)N3CCNCC3)c21 | 2.9 | 3.66 | 4.51 | -0.51 | 1.12 | 10.8 | 8.24 | 1.51 | 2.14 | 3.11 | 4.49 | 5.61 | 4.93 | 5.47 | 6.02 | 3.69 | 5.39 | 8.73 | 8.25 | -0.22 |
| COc1ccc(-c2ccncc2)cc1C(N)=O | 4.17 | 5.11 | 7.24 | 1.6 | 5.22 | 8.76 | 12.9 | 0.72 | 3.34 | 4.28 | 11.4 | 4.89 | 4.05 | 6.61 | 8.92 | 3.27 | 7.82 | 4.87 | 6.68 | -1.91 |
| CS(=O)(=O)CCN(CC#N)Cc1ccc(-c2ccc3ncnc(Nc4ccc(OCc5cccc(F)c5)c(Cl)c4)c3c2)o1 | -0.17 | -3.61 | 0.96 | -4.78 | 1.4 | 3.25 | 7.32 | -0.14 | -0.7 | 3.8 | 5 | 2.47 | 0.44 | 3.04 | 3.9 | 0.41 | 0.1 | 0.67 | 1.66 | -1.31 |
| CS(=O)(=O)Nc1ccc(N/C=C2\C(=O)Nc3ccccc32)cc1 | 47.6 | 7.77 | 43 | 6.66 | 61.1 | -2.57 | 0.71 | 2.65 | 18.6 | 18.1 | 73 | -3.18 | -0.2 | 11.8 | 63.8 | 6.72 | 51.9 | -0.42 | 24.6 | 0.42 |
| CCn1c(-c2nonc2N)nc2c(C#CC(C)(C)O)nc(OC[C@@H](N)c3ccccc3)cc21 | 11.7 | 2.1 | 7.36 | 4.3 | -0.02 | -0.81 | 7.62 | 0.61 | 8.96 | 1.21 | 14.1 | -0.93 | 3.8 | -1.26 | 9.85 | -2.01 | 15.2 | -1.88 | 11.8 | 1.4 |
| Cc1ccc(C(=O)NC2CCCCC2)cc1-c1ccc(C(=O)NCC2CC2)cc1 | 4.4 | 3.05 | 7.57 | 2.71 | 14 | 7.27 | 6.5 | 2.78 | 2.05 | 2.48 | 0.87 | 4.37 | 4.68 | 4.93 | 1.64 | 5.76 | 4.46 | 6.92 | 4.05 | 1.41 |
| COC(=O)Nc1nc2cc(Oc3cccc(NC(=O)Nc4cc(C(F)(F)F)ccc4F)c3)ccc2[nH]1 | 1.22 | -1.59 | -0.29 | 0.03 | 4.29 | 4.04 | 12.5 | 1.34 | 3.06 | 3.21 | 4.32 | 0.59 | 0.38 | 1.15 | 3.21 | -1.6 | 0.24 | -1.24 | 0.17 | 0.73 |
| CCCN1CCC(Oc2cc(Nc3nc(Nc4cccc(F)c4C(N)=O)c4cc[nH]c4n3)c(OC)cc2Cl)CC1 | 5.9 | 3.16 | 6.47 | 2.93 | -1.8 | -0.06 | 7.28 | 1.26 | 9.17 | -0.01 | 3.64 | 0.84 | 20.6 | 1 | 1.71 | -0.56 | 1.54 | -0.96 | 0.14 | 1.68 |
| COc1cc2ncn(-c3cc(O[C@@H](C)c4ccccc4Cl)c(C(N)=O)s3)c2cc1OC | 18.1 | 8.64 | 38.8 | 8 | 49.3 | 54 | 79.5 | 6.14 | 20.2 | 5.91 | 32 | 4.3 | 3.99 | 9.25 | 28.5 | 8.63 | 40.3 | 11.8 | 34.8 | -3.61 |
| COc1cc2ncn(-c3cc(OCc4ccccc4Cl)c(C(N)=O)s3)c2cc1OC | 23.5 | 4.78 | 29.9 | 2.35 | 40.5 | 67.3 | 99 | 7 | 30.8 | 13.9 | 56.6 | 2.14 | 2.16 | 10.9 | 51 | 7.11 | 46.2 | 6.18 | 42.4 | 0.45 |
| NS(=O)(=O)c1ccc(N/N=C2\C(=O)Nc3ccc(C(=O)NCCc4c[nH]cn4)cc32)cc1 | 41.2 | 6 | 26.8 | 3.9 | 31.5 | 3.71 | 8.99 | 1.62 | 6.59 | 10.5 | 40 | 6.81 | 16.3 | 11.2 | 32.6 | 56.3 | 86.7 | 46.5 | 83.5 | -0.45 |
| COc1cc2c(cc1Nc1nc(N3CCc4ccccc43)c3cc[nH]c3n1)N(C(=O)CN(C)C)CC2 | 2.61 | 0.77 | 3.08 | 0.6 | 8.2 | 1.91 | 1.24 | 0.88 | 3.15 | 1.37 | 2.27 | 1.49 | 2.14 | 3.79 | -0.01 | 5.66 | 6.86 | 6.28 | 5.22 | -0.61 |
| Nc1ncnc2occ(-c3ccc(NC(=O)Nc4cccc(C(F)(F)F)c4)cc3)c12 | 60.4 | 30.7 | 66.7 | 42.5 | 88.8 | 26.4 | 67.9 | 28.7 | 59.2 | 2.65 | 12.3 | 4.53 | 4.91 | 3.8 | 8.17 | 5.73 | 15.6 | 5.7 | 13.3 | -2.6 |
